CHX counter: affects cycloheximide protein synthesis inhibition readout, counter-screen | cell reporter, cycloheximide protein synthesis inhibition counterscreen | max response, % | hit rate 12% among 300,000; in the data active = max response mostly above about 13%, no sharp cut-off; inactive = mostly below about 14%; also: read at 38.3 µM for the half of the compounds with a filed dose
Marburg entry inh: blocks Marburg virus binding to or entry into cells; Marburg virus pseudotyped entry inhibition, cell reporter; Potency, µM (top dose mostly 37.8 µM), most hits filed as inhibitors; hit rate 1.8% among 300,000; AID 540276; calls by dose curve; tested in HEK293 cells
AMA1-RON2 inh: disrupts binding of P. falciparum AMA1 to RON2 | AlphaScreen AMA1-biotinylated RON2 peptide binding | Potency, µM (series often up to 58.2 µM), hits mostly inhibitors | hit rate 0.2% among 360,000 | AID 720542; active = well fitted inhibition curve with a large enough effect; inconclusive = small, poorly fitted or top-dose-only effect; inactive = no such curve, though single readings can be large or run the other way; also: nearly all actives have a fitted effect of over 45% in size
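AMA1 (3D7) with his tag at 25 nM final met compounds first, then biotinylated RON2 peptide at 25 nM; detection used donor plus acceptor beads, 10 µg/mL apiece, read by AlphaScreen after 30 min at room temperature.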
LASV entry inh: blocks Lassa virus binding to or entry into cells; Potency, µM (series often up to 37.9 µM), most hits filed as inhibitors; Lassa virus pseudotype entry inhibition, cell reporter; hit rate 1.2% among 300,000; calls by dose curve; tested in HEK293 cells; also: nearly all actives have a fitted effect of over 50% in size
Shiga inhibitor: Shiga toxin inhibition; Vero cells, Shiga toxin protein synthesis inhibition reporter; inhibition, % at 38.7 µM; hit rate 9.2% among 290,000; AID 2315; in the data active = inhibition mostly above about 28%, no sharp cut-off; inactive = mostly below about 43%
Large screens that a line does not name were inactive. The entries come from a sample that favours hits as a whole.

O=c1c2c3c(sc2n(CCN2CCOCC2)c(=O)n1Cc1ccco1)CCCCC3	Marburg entry inh inconclusive, LASV entry inh inconclusive
COCCn1c(C)cc(C2=NNC(=NC3CC3)SC2)c1C	Marburg entry inh 0.32µM, LASV entry inh 0.32µM
NC(=O)c1ccsc1NC(=O)COc1ccccc1	CHX counter 42.0, LASV entry inh inconclusive, Shiga inhibitor 85.8
Cc1cc(=O)n(C(NC(=O)c2ccccc2)C(=O)c2ccccc2)cn1 (centres undefined)	CHX counter 19
O=C(COc1ccccc1)Nc1nccs1	CHX counter 30.3, Shiga inhibitor 52.9
COc1ccc(C(=O)Nc2cccc(/C(C)=N\NC(=O)c3ccoc3C)c2)cc1OC	CHX counter 45, LASV entry inh inconclusive, Shiga inhibitor 60
O=C(Nc1ccc(NC(=O)c2ccco2)nc1)c1cccc(F)c1	CHX counter 40, Marburg entry inh inconclusive, LASV entry inh 10µM, Shiga inhibitor 82
CN(Cc1ccccc1F)C(=O)c1cccc(NC(=O)CC2SC(N3CCCCC3)=NC2=O)c1 (centres undefined)	Marburg entry inh inconclusive, LASV entry inh inconclusive (no result: CHX counter, Shiga inhibitor)
O=C1CCCCN1CCC(=O)N1CCCC(N2CCN(c3ccccc3)CC2)C1 (centres undefined)	none (no result: Marburg entry inh, LASV entry inh)
COc1cc(/C=N/NC(=O)NC2CCCCC2)cc(OC)c1O	none (no result: Marburg entry inh, LASV entry inh)
CCC(=O)Nc1cccc(NC(=S)NC(=O)c2ccccc2)c1	CHX counter 54, LASV entry inh inconclusive, Shiga inhibitor 16
Cc1cc(OCc2cc(C(=O)NC(C)c3cnn(C)c3)no2)cc(C)c1Cl (centres undefined)	none (no result: CHX counter, Marburg entry inh, LASV entry inh, Shiga inhibitor)
O=C(Nc1ccc2oc(-c3ccncc3)nc2c1)c1ccccc1F	Shiga inhibitor 63
COc1cccc2c1C(=N)c1c(O)c3c(c(O)c1C2=O)CC(O)(C(C)=O)CC3OC1CC(N)C(O)C(C)O1 (centres undefined)	Marburg entry inh 0.35µM, AMA1-RON2 inh inconclusive, LASV entry inh 0.63µM (no result: CHX counter, Shiga inhibitor)
CC1ON=C(c2ccccn2)N(Cc2ccc(S(C)(=O)=O)cc2)C1=O (centres undefined)	none (no result: CHX counter, Marburg entry inh, LASV entry inh, Shiga inhibitor)
CCn1c(SCc2ccc(F)cc2Cl)nnc1-c1nonc1NC(C)=O	none (no result: CHX counter, AMA1-RON2 inh, Shiga inhibitor)
O=C(OCc1nc2ccccc2s1)c1cccs1	CHX counter 52.3, Shiga inhibitor 92.3
O=C(NC(=O)c1ccccc1)Nc1ccc(Cl)cn1	CHX counter 52, Shiga inhibitor 145 (no result: Marburg entry inh, LASV entry inh)
Cc1cc(C(F)(F)F)n2nc(-c3cnn(C)c3C(F)(F)F)c(Br)c2n1	Marburg entry inh inconclusive
O=C1C=C(Nc2ccc(O)cc2)C(=O)c2ccccc21	CHX counter 44, Marburg entry inh inconclusive, AMA1-RON2 inh inconclusive, LASV entry inh inconclusive, Shiga inhibitor 68
O=C(Nc1ncc(Cc2ccccc2)s1)C1=NCCN1	Shiga inhibitor 58
O=C(COC(=O)C1CC2CCCC(C1)C2=O)Nc1ccccc1 (centres undefined)	Marburg entry inh inconclusive (no result: CHX counter, Shiga inhibitor)
C[C@H]1COC(=O)CC/C=C\C[C@H](CC(=O)N(CCO)Cc2ccccc2)C(=O)N1	none (no result: CHX counter, Marburg entry inh, LASV entry inh, Shiga inhibitor)
C/C=C/C(=O)Nc1cccc(C2=NOC3(C2)C[C@@H](C(N)=O)N(C(=O)C(c2ccccc2)c2ccccc2)C3)c1 (some centres undefined)	none (no result: Marburg entry inh, LASV entry inh)
Clc1ccc(SCc2cn3ccsc3n2)cc1	CHX counter 51, Marburg entry inh inconclusive, LASV entry inh inconclusive
COc1ccc(Cl)cc1NC(=O)C1COc2ccccc2O1 (centres undefined)	CHX counter 38, Shiga inhibitor 45 (no result: Marburg entry inh, LASV entry inh)
O=C(N/N=C/c1ccccc1OC(F)F)NC1CCCCC1	Marburg entry inh inconclusive
CCc1ccc(NCc2cc3cc4c(cc3n(CC(=O)Nc3ccccc3C)c2=O)OCCO4)cc1	none (no result: CHX counter, Marburg entry inh, AMA1-RON2 inh, Shiga inhibitor)
O=C(OCc1cn([C@H]2C[C@H](c3ccc(Cl)cc3)N(C(=O)c3cccs3)C[C@@H]2O)nn1)c1ccccc1	none (no result: CHX counter, Marburg entry inh, LASV entry inh, Shiga inhibitor)
COc1ccc(C2C3C=CCC(C)C3C(=O)N2Cc2ccccc2)cc1Cl (centres undefined)	none (no result: Marburg entry inh, AMA1-RON2 inh, LASV entry inh)
CCc1ccccc1NC(=O)N1CCc2ccccc2C1	none (no result: Marburg entry inh, LASV entry inh)
O=C(N/N=C/c1ccc(Cl)cc1Cl)c1ccc2nc[nH]c2c1	CHX counter 24, Shiga inhibitor 53 (no result: Marburg entry inh, LASV entry inh)
O=C(Nc1nccs1)C1CC=CCC1C(=O)OCC(F)(F)C(F)F (centres undefined)	none (no result: CHX counter, Marburg entry inh, LASV entry inh, Shiga inhibitor)
Nc1nc(Cl)nc2c1ncn2[C@@H]1O[C@H](COP(=O)(O)OP(=O)(O)OP(=O)(O)O)[C@H](O)[C@H]1O	none (no result: CHX counter, AMA1-RON2 inh, LASV entry inh, Shiga inhibitor)
CC1CN(C(=O)c2ccccc2NS(=O)(=O)c2ccc(Cl)cc2)CC(C)O1 (centres undefined)	none (no result: CHX counter, Shiga inhibitor)
Fc1cccc(Cn2ccc(-c3ccc4c(c3)OCO4)n2)c1	CHX counter 57, Marburg entry inh inconclusive, LASV entry inh inconclusive, Shiga inhibitor 99
Cc1ccc(CC(=O)N2CCN(c3ccccc3F)CC2)cc1	CHX counter 13 (no result: Marburg entry inh, LASV entry inh)
O=C(NCc1ccccc1)c1cc(C2CCCN(C(=O)c3ccccc3)C2)on1 (centres undefined)	none (no result: CHX counter, Marburg entry inh, LASV entry inh, Shiga inhibitor)
O=C(COc1ccc2ccc(=O)oc2c1)Nc1cccnc1	none (no result: Marburg entry inh, LASV entry inh)
COc1ccc2c(c1)CCC1C2=NN(/C(C)=C\C(C)=O)C1c1ccc(F)cc1 (centres undefined)	CHX counter 62, Shiga inhibitor 60 (no result: Marburg entry inh, LASV entry inh)
O=C(Cn1nnc2ccccc21)OCc1ccccc1	none (no result: Marburg entry inh, LASV entry inh)
Cc1cc(-c2csc(N)n2)c(C)n1C	AMA1-RON2 inh 28µM
CCOC(=O)c1ccccc1OC(=O)CS(=O)c1ccccc1[N+](=O)[O-] (centres undefined)	none
O=C(CCNC(=O)C1CCN(S(=O)(=O)c2ccccc2)CC1)NCc1ccc(Cl)c(Cl)c1	none (no result: Marburg entry inh, LASV entry inh)
O=C(Nc1nonc1-c1ccc(Cl)cc1)c1ccccc1	none
Cc1ccsc1C(=O)NCCc1nnc2ccccn12	CHX counter 31, Shiga inhibitor 72 (no result: Marburg entry inh, LASV entry inh)
Cc1cc(OCC(=O)O/N=C(\N)c2ccccc2)cc(C)c1Cl	none
COC(=O)c1c(C)[nH]c(C(=O)C(Cc2ccccc2)N(C)C)c1C (centres undefined)	CHX counter 26, Shiga inhibitor 96
CCOC(=O)N1CCN(C(=O)c2ccc(OC)cc2)CC1	none
O=C(NCc1cccnc1)c1cc(C2CCCCN2C(=O)c2cccs2)on1 (centres undefined)	none (no result: CHX counter, Marburg entry inh, LASV entry inh, Shiga inhibitor)
Nc1nc2ccccc2n1C(=O)c1ccccc1	none (no result: Marburg entry inh, LASV entry inh)
Cc1c(C(=O)N2CCC(C)CC2)c(S(=O)(=O)Nc2cccc(C(F)(F)F)c2)c(C)n1C	none (no result: CHX counter, Marburg entry inh, AMA1-RON2 inh, Shiga inhibitor)
Cc1cc(C)cc(C(=O)NCC(=O)NNC(=O)CSc2ccccc2F)c1	none (no result: CHX counter, Marburg entry inh, LASV entry inh, Shiga inhibitor)
Cc1cc(OCc2cc(C(=O)N(C)Cc3ccccn3)no2)cc(C)c1Cl	CHX counter 92, LASV entry inh inconclusive, Shiga inhibitor 106
O=C(NCc1ccccc1)C1COc2ccccc2O1 (centres undefined)	CHX counter 19, Shiga inhibitor 59
COCC(=O)N1C[C@H]2CON(C)[C@H]2C[C@H]1c1cccc(-c2ccccc2)c1	none (no result: CHX counter, Marburg entry inh, LASV entry inh, Shiga inhibitor)
CCc1nnc(NC(=O)Nc2ccc(OC)cc2)s1	CHX counter 24
O=C(O)CSC1CC(=O)N(c2ccc(Cl)c(Cl)c2)C1=O (centres undefined)	Marburg entry inh inconclusive
CCOC(=O)Cn1c(=O)c(-c2ccccc2N)nc2ccccc21	CHX counter 25 (no result: Marburg entry inh, LASV entry inh)
CC(C)c1ccc(-c2nnn(CCC#N)n2)cc1	CHX counter 27, Shiga inhibitor 72
Cc1cnc(NC(=O)c2ccc(OCC3CCCO3)cc2)s1 (centres undefined)	Marburg entry inh inconclusive, LASV entry inh 1.8µM
O=C(CSc1ccc(-c2ccccc2)nn1)N1CCOCC1	CHX counter 24, Marburg entry inh inconclusive
